# Sampled rows, rich in hits. Any-hit rate of the full collection: about 8.7%.
# VACV Venus inh = vaccinia inhibition (Venus reporter) | Vaccinia virus Venus reporter expression, fluorescence | Potency, µM (top dose mostly 36.5 µM), for the others: top-dose activity change, negative = inhibition, hits mostly inhibitors | actives 0.46% (n = 330,000); calls by dose curve; tested in A549 cells; note: nearly all actives have a fitted effect of over 30% in size
# Vaccinia mCherry = inhibitors of vaccinia virus infection (mCherry reporter signal); Vaccinia virus mCherry reporter infection, fluorescence; Potency, µM (series often up to 36.5 µM), inactives show top-dose activity change, negative = inhibition, usual class: inhibitors; actives 0.63% (n = 310,000); calls by dose curve; tested in A549 cells; note: nearly all actives have a fitted effect of over 35% in size
# Pf growth 96h = P. falciparum growth inhibition at 96 hours | Potency, µM (titrated, usually from 28.7 µM), without a hit: at the highest dose activity change, negative = inhibition, most hits filed as inhibitors | actives 6.9% (n = 320,000) | AID 504834 | P. falciparum luciferase reporter growth, 96 h
#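 Parasite growth measured via integrated firefly luciferase reporter in P. falciparum. Infected erythrocytes at 2% hematocrit, 0.05% parasitemia final were treated 96 hours at 37 C under 5% CO2, and luminescence was read.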
# AMA1 RON2 block = inhibitors of Plasmodium falciparum AMA1-RON2 interaction | AlphaScreen AMA1-biotinylated RON2 peptide binding | Potency, µM (series often up to 58.2 µM), without a hit: at the top dose activity change, negative = inhibition, actives largely listed as inhibitors | actives 0.2% (n = 360,000) | AID 720542;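 note: 0% = vehicle wells and -100% = peptide control; nearly all actives have a fitted effect of over 45% in size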
#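 AMA1 (3D7) with his tag at 25 nM final met compounds first, then biotinylated RON2 peptide at 25 nM; detection used donor plus acceptor beads, 10 µg/mL apiece, read by AlphaScreen after 30 min at room temperature.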
# Pf growth 48h = inhibits P. falciparum growth in the first generation, 48 h; P. falciparum luciferase growth in erythrocytes, 48 h; Potency, µM (doses to about 28.7 µM), for inactives: at the top dose activity change, negative = inhibition, most hits filed as inhibitors; actives 5.9% (n = 310,000)
#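 Erythrocytes infected with P. falciparum carrying an integrated firefly luciferase reporter (2% hematocrit, 0.1% parasitemia final) were exposed to compounds in RPMI 1640 with 0.5% Albumax at 37 C, 5% CO2. Growth inhibition was scored as reduced luminescence.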
# Starred values were filed as active, the others as inactive; i = inactive; ? = inconclusive; · = no result shown; [ ] = another dose, or the depositor's remark. Unless noted, calls come from the whole dose curve; as a rule, active = well fitted curve in the direction sought with a large enough effect; inconclusive = small, poorly fitted or top-dose-only effect, or another doubt; inactive = no such curve, though single readings can be large; an effect the other way counts as inactive or inconclusive. Unless noted, % is set by controls: 0 for no effect and ±100 for the full control effect; potency is the fitted concentration of half-maximal effect.
SMILES,VACV Venus inh,Vaccinia mCherry,Pf growth 96h,AMA1 RON2 block,Pf growth 48h
O=C(C1CC1)N1CCc2cc(Br)cc(S(=O)(=O)N3CCCCCC3)c21,·,·,·,-9%,1.7µM*
Cc1ccc(C)c(Cn2c(=O)c3c(nc4n3CCN4c3ccc(F)cc3)n(C)c2=O)c1,-1%,-5%,·,·,·
Cc1ccc(CN=c2c([N+](=O)[O-])nn(-c3ccc(Cl)cc3)n2O)cc1,·,·,3.3µM*,-4%,75%
c1ccc(-c2cnnn2-c2ccccc2)cc1,-6%,-12%,0.83µM*,0%,24%
CC(C(=O)OCC(=O)c1ccc(Br)cc1)N1C(=O)C2C3CCC(C3)C2C1=O (stereo not given),0%,-4%,12µM*,10%,24%
CC(C)CCNC(=O)c1ccc(NC(=O)N2CCCCc3ccccc32)cc1,-15%,-15%,·,·,·
COc1ccccc1NC(=O)Cc1csc(NC(=S)Nc2ccc(C)cc2)n1,·,·,10µM*,56%,?
Cc1cc(O)c(NC(=O)c2ccc(Br)o2)cc1C,·,·,118%,-25%,12µM*
CC(=O)Nc1ccc(NC(=O)C2CCCN2S(=O)(=O)c2ccc3c(c2)CCCC(=O)N3)cc1 (stereo not given),2%,-4%,·,·,·
O=C(N/N=C/c1cnc(N2CCCCC2)s1)c1ccc(C(F)(F)F)cc1,?,-29%,?,13%,3.3µM*
C=CCn1cnc2c(c1=O)c1nc3ccccc3nc1n2-c1ccc(C)cc1,·,·,?,·,-16%
CCN(C(=O)C(=O)c1c(C)[nH]c2ccccc12)c1ccccc1,-17%,-5%,·,·,·
CC#CC[N+](C)(C)CCCCCCCCCC,-9%,i,?,4%,0.74µM*
CCNc1nc(NC(C)C)nc(Oc2ccc(OCCOc3ccc(C)cc3)nn2)n1,-13%,-18%,12µM*,11%,?
CCOc1ccc(NC(=O)c2c(NCc3sccc3C)sc3c2CCCCC3)cc1,-3%[7.34 µM],-14%[7.34 µM],·,·,·
CN(C(=O)c1ccc(NC(=O)Cc2cccc(NC(=O)C3CCN(C(=O)CCc4ccccc4)CC3)c2)cc1)C1CCCC1,-20%,i,1.9µM*,-8%,9.3µM*
COCCC(=O)N1CCC(Oc2ccc(C(=O)NCCCC3CCCC3)cc2)CC1,-29%,-13%,12µM*,-14%,-17%
Cc1ccccc1C1(CC(=O)N2CCCCC2C)CC(=O)N(Cc2cccnc2)C1=O (stereo not given),3%,-10%,·,·,·
C/C(=N/O)c1ccc2c(c1)OCCOCCOc1cc(/C(C)=N/O)ccc1OCCOCCO2,-25%,-11%,13µM*,12%,?
CCOc1cc2c3c(c1)C1(OCCO1)C(=O)N3C(C)(C)CC2C (stereo not given),-4%,·,·,-4%,-5%
COc1ccc(OC)c2[nH]c(=O)c(CCNC(=O)c3ccc(Br)o3)cc12,-14%,i,·,-3%,12µM*
COc1cc(NC(=O)Cc2cccs2)cc(OC)c1,-10%,-24%,10µM*,0%,1%
O=C1NC(=O)C2C3C=CC(C3)C12 (stereo not given),·,·,-10%,·,-5%
Cc1ccc(-c2csc(-c3cc4c([nH]c3=O)CC(c3ccccc3)CC4=O)n2)cc1 (stereo not given),143%,-25%,·,·,·
CCCCN1C(=O)CN(C2CCCCCC2)C(=O)C1c1ccc(OCCC)c(OC)c1 (stereo not given),-6%,-8%,·,·,·
SMILES,VACV Venus inh,Vaccinia mCherry,Pf growth 96h,AMA1 RON2 block,Pf growth 48h
COc1ccc(N(CC(=O)NCCc2cccc(C)c2)S(=O)(=O)c2c(C)nn(C)c2C)cc1,6%,-6%,·,·,·
NC(=O)C1CCN(c2nc(C3CC3)nc3c2nnn3Cc2ccccc2Cl)CC1,-18%,-10%,-8%[5.75 µM],-2%,?
CN1CCN(c2nc3c(c(=O)n(C)c(=O)n3C)n2Cc2cccc3ccccc23)CC1,1%,·,·,0%,10µM*
CCOC(=O)c1nnn(-c2nonc2N)c1-c1ccc(C)cc1,-18%,·,48%,-2%,15µM*
CC(=O)CCC1C2C(O)C(C(C)C)C(OC(=O)/C=C/c3ccccc3)CC12C (stereo not given),-2%,6%,?,-2%,?
Cc1ccccc1S(=O)(=O)Cc1ccc(C(=O)NCCN(Cc2ccccc2)C(C)C)o1,-14%,-1%,-9%,-5%,5.2µM*
Cn1cccc1C(=O)OCC(=O)NC1CCS(=O)(=O)C1 (stereo not given),-4%,-8%,18%,-6%,1.5µM*
CC(C)C(=O)Nc1nnc(SCC(=O)NC2CC2)s1,·,·,5.2µM*,8%,15%
OCCNCC(O)Cn1c2ccccc2c2ccccc21 (stereo not given),·,·,?,0%,34%
COC(=O)c1ccccc1NC(=O)CN1CCN(C(=O)c2ccco2)CC1,-13%,-21%,·,-18%,?
Nc1c(Cl)ncnc1NCCO,-11%,i,-15%,3%,6%
O=[N+]([O-])c1c(Nc2ccccc2O)ccc2nonc12,-2%,-20%,-31%,-4%,14%
CCOC(=O)c1ccc2c(c1)[C@@H]1C=CC[C@@H]1[C@H](c1cccc(OC)c1OC)N2,-13%,-9%,·,·,·
COc1nc(Nc2ccc(C(C)C)cc2)nc(OC)n1,-4%,i,-10%,-10%,1.2µM*
CCn1c(=O)c2cc(C(=O)N(C)c3cc(Cl)c(OC)cc3OC)sc2c2ccccc21,-16%,-15%,·,·,·
CC(=O)NC1CC(=O)N(c2ccc3c(c2)OCCO3)C1 (stereo not given),-9%,-16%,·,·,·
CCCCCCCNC(=O)C1(CC2CC(c3ccccc3)=NO2)CCN(C(=O)OC(C)(C)C)CC1 (stereo not given),-28%,i,6.6µM*,-2%,2.9µM*
Cc1ccc2c(c1)C1CN(C)CCC1N2C(=S)NC(=O)c1ccc(Cl)cc1Cl (stereo not given),·,·,5.9µM*,75%,?
CCOc1ccc(CNC(=O)NS(=O)(=O)c2ccc(OC)cc2)cc1,·,·,2.9µM*,0%,15%
COc1ccc(CCNC(=O)c2ccc(SC)cc2OC)cc1,-7%,-11%,2.6µM*,-3%,?
CCN(c1cccc(C)c1)S(=O)(=O)c1cc2c(cc1C)n(C)c(=O)c(=O)n2C,-4%,-16%,·,·,·
O=S1(=O)N=C(N/N=C/c2ccccn2)c2ccccc21,-12%,-19%,?,-14%,?
CCN(CC)c1ccc(NC(=O)c2ccco2)c(C)c1,·,·,18%,11%,?
CCc1ccc(CNC(=O)c2ccc3nc(C(C)C)oc3c2)cc1,-3%[7.34 µM],-5%[7.34 µM],·,·,·
Brc1ccc2c(c1)OCCOCCOc1cc(Br)ccc1OCCOCCOCCO2,10µM*,?,?,4%,?
Cc1sc(NC(=O)Cc2ccc3c(c2)OCO3)nc1-c1ccc2c(c1)CCN2C(=O)c1cccc(F)c1,-15%,i,6.6µM*,?,?
